Measurements: PubChem BioAssay (EPA / NIEHS)
Active and inactive are the calls of the source. The calls were made as follows: active = hit-call score of the fitted dose curve at least 0.9, where 1 is the maximum; inactive = score below 0.9.

Read-out: CD69, CD69 (gene 969)
Experiment: BSK_SAg_CD69: BioMAP Diversity Plus: SAg Assay for CD69 Biomarker Activity (AID 2283089)
Details: primary human HUVEC with PBMC; actives raise or lower the signal
Procedure: BSK_SAg is a cell-based, multiplexed-readout assay that uses umbilical vein endothelium and peripheral blood mononuclear cells, a human vascular primary cell co-culture, with measurements taken at 24 hours after chemical dosing in a 96-well plate.BSK_SAg_CD69 is one of 10 assay component(s) measured or calculated from the BSK_SAg assay. It is designed to make measurements of enzyme-linked immunosorbent assay, a form of binding reporter, as detected with fluorescence intensity signals by Enzyme-linked immunosorbent assay technology.Data from the assay component BSK_SAg_CD69 was analyzed into 1 assay endpoint. This assay endpoint, BSK_SAg_CD69, was analyzed with bidirectional fitting relative to DMSO as the negative control and baseline of activity. Using a type of binding reporter, gain or loss-of-signal activity can be used to understand changes in the signaling as they relate to the gene CD69. Furthermore, this assay endpoint can be referred to as a primary readout, because this assay has produced multiple assay endpoints where this one serves a signaling function. To generalize the intended target to other relatable targets, this assay endpoint is annotated to the cytokine intended target family, where the subfamily is inflammatory factor.
The levels of cell surface (or secreted, indicated by the prefix "s") biomarker endpoints were measured by ELISA. Overt cytotoxicity to cells in confluent adherent cultures (all systems other than the BT system) was assessed by measuring total protein levels using sulforhodamine B (SRB) staining in parallel cultures at the time of biomarker measurements, indicated as SRB endpoints. For proliferation assays for adherent cell types, individual cell types are cultured at sub-confluence and relative cell numbers quantified by SRB staining at time points optimized for each system (48 h: 3C and CASM3C systems; 72 h: BT and HDF3CGF systems; 96 h: SAg system). SRB was performed by staining cells with 0.1% SRB after fixation with 10% TCA and reading wells at 560 nm.Viability and proliferation of PBMC (T cells) was quantified by Alamar Blue reduction for the SAg and BT systems. For PBMC viability (referred to as PBMC Cytotoxicity within the assay endpoint names), cells were plated (75,000/well in a 96-well plate) and then chemical samples added for 1 h before addition of activators, SEB and TSST-1 (20 ng/mL final concentration each). Cells were incubated for 90 h. Then, Alamar Blue (20 uL/well) (Invitrogen, Cat DAL1100) was added for 6 h, and the plates were read with a fluorescence microplate reader at 546/580 nm (excitation/emission). For PBMC proliferation, cells were plated and activated as above but incubated for only 16 h prior to addition of Alamar Blue. Plates were read after 6 h.

| Structure (SMILES) | AC50 | outcome |
| --- | --- | --- |
| O=C1OC2(c3ccccc31)c1ccc(O)c(Br)c1Oc1c2ccc(O)c1Br | 20 µM (active) | – |
| IC(I)I | – | inactive |
| COc1cc(Cl)c(OC)cc1N | – | inactive |
| C=C(C)[C@H]1CC=C(C)C(=O)C1 | – | inactive |
| c1ccc(Oc2ccccc2)cc1 | – | inactive |
| CC=Cc1ccc(OCC)c(O)c1 | – | inactive |
| Clc1cc(Cl)c(-c2c(Cl)c(Cl)cc(Cl)c2Cl)cc1Cl | 10 µM (active) | – |
| CS(=O)(=O)c1ccc(C2=C(c3ccccc3)C(=O)OC2)cc1 | – | inactive |
| C=C(C)C(=O)OCCOCCOCCOC(=O)C(=C)C | – | inactive |
| CC(CN=Cc1ccccc1O)N=Cc1ccccc1O (stereo not given) | – | inactive |
| CC(=O)c1c(C)c([N+](=O)[O-])c(C(C)(C)C)c([N+](=O)[O-])c1C | – | inactive |
| C[C@@H]1CCN(C(=O)[C@H](CCCN=C(N)N)NS(=O)(=O)c2cccc3c2NC[C@H](C)C3)[C@@H](C(=O)O)C1 | – | inactive |
| CC(=O)Nc1ccc(C(=O)CCl)cc1 | 5.33 µM (active) | – |
| CCCCCC(C=O)=Cc1ccccc1 | – | inactive |
| CCC(C)c1cc([N+](=O)[O-])cc([N+](=O)[O-])c1OC(=O)OC(C)C (stereo not given) | 8.7 µM (active) | – |
| O=CN1CCOCC1 | – | inactive |
| O=C(Nc1ccc2c(O)c(N=Nc3ccc(N=Nc4ccc(S(=O)(=O)O)cc4)cc3)c(S(=O)(=O)O)cc2c1)c1ccccc1 | – | inactive |
| CC(C=O)Cc1ccc(C(C)(C)C)cc1 (stereo not given) | – | inactive |
| CC1(C)CCC[C@]2(C)[C@H]3CCO[C@]3(C)CC[C@@H]12 | – | inactive |
| CCOC(=O)C(C#N)=C(c1ccccc1)c1ccccc1 | – | inactive |

| Structure (SMILES) | AC50 | outcome |
| --- | --- | --- |
| CN(C)C(=O)Nc1ccc(Oc2ccc(Cl)cc2)cc1 | – | inactive |
| CC(=O)C1(C)CC2=C(CCCC2(C)C)CC1C (stereo not given) | 24.5 µM (active) | – |
| CC1(C)C2=CCCC(C)(C)[C@]23CC[C@H]1C3 | – | inactive |
| CCN(CC)C(=O)N(CC)CC | – | inactive |
| c1ccc(CCc2ccccc2)cc1 | 30 µM (active) | – |
| CN(C)C(=S)SC(=S)N(C)C | – | inactive |
| COc1ccc(CCN2CCC(Nc3nc4ccccc4n3Cc3ccc(F)cc3)CC2)cc1 | 5 µM (active) | – |
| C1=CC2C3C=CC(C3)C2C1 (stereo not given) | – | inactive |
| CC(C)(C)CC(C)(C)c1ccc(OCCOCC[N+](C)(C)Cc2ccccc2)cc1 | 3.28 µM (active) | – |
| CCCCCCC(CO)CCCC (stereo not given) | – | inactive |
| Cc1cc(CCC(=O)OCCOCCOCCOC(=O)CCc2cc(C)c(O)c(C(C)(C)C)c2)cc(C(C)(C)C)c1O | – | inactive |
| CSCCC=O | – | inactive |
| COc1ccc(OC)c(N=Nc2c(O)ccc3ccccc23)c1 | – | inactive |
| CCCCCCCCCCCCCCCC(=O)OC/C=C(C)/C=C/C=C(C)/C=C/C1=C(C)CCCC1(C)C | 20 µM (active) | – |
| Oc1c(Cl)cc(Cl)c(Cl)c1Cc1c(O)c(Cl)cc(Cl)c1Cl | 5.19 µM (active) | – |
| C=CC(C)(O)CCC=C(C)C (stereo not given) | – | inactive |
| CS(=O)(=O)OCCCCOS(C)(=O)=O | – | inactive |
| CN(c1nccc(=O)[nH]1)C1CCN(c2nc3ccccc3n2Cc2ccc(F)cc2)CC1 | – | inactive |
| O=C1OC[C@H](Cc2cccc(O)c2)[C@H]1Cc1cccc(O)c1 | – | inactive |
| C=C(C)C(=O)OCCOCCOCCOCCOC(=O)C(=C)C | – | inactive |
